Source: PubChem BioAssay (National Center for Advancing Translational Sciences (NCATS))
Rows were chosen to be rich in hits. Some 7.9% of all compounds tested hit in one or more screens of this group.
KB-3-1 tox: kills parental KB-3-1 adenocarcinoma cells. KB-3-1 viability, CellTiter-Glo ATP luminescence, 72 h. Potency, µM (top dose mostly 46.1 µM), usual class: cytotoxic. 400,000 compounds, 1.4% hits; also: % is scaled to controls: 0 for no effect and ±100 for the full control effect; nearly all actives have a fitted effect of over 60% in size
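Viability of parental KB-3-1 cells, measured by CellTiter-Glo luminescence, followed a 72 h incubation at 37 °C with pinned compounds in phenol-red-free DMEM containing 10% FBS.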
KB-V1 MDR tox: kills drug-selected multidrug resistant KB-V1 cells | KB-V1 MDR cells viability, CellTiter-Glo, 72 h | Potency, µM (top dose mostly 46.1 µM), most hits filed as cytotoxic | 400,000 compounds, 3.4% hits; also: % is scaled to controls: 0 for no effect and ±100 for the full control effect; nearly all actives have a fitted effect of over 60% in size
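Cells of the MDR subline KB-V1 are plated, dosed with compound at multiple concentrations, and incubated 72 h at 37 degrees C; CellTiter-Glo is then added and luminescence read after 10 min.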
SW480 rerep: DNA re-replication induction in SW480 cells; SW480 DNA re-replication, Hoechst DNA content imaging, 48 h; Potency, µM (highest dose often 46.1 µM), inactives show at the top dose re-replication activation, most hits filed as activators; 340,000 compounds, 1.8% hits; also: % of control where 0% means no effect; nearly all actives have a fitted effect of over 55% in size
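Cells (250 per well) received 23 nL compound or DMSO by pin tool and were kept 48 hr at 37 C, 5% CO2. Nuclei were then stained with Hoechst for 40 min and scanned for DNA content.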
MCF10A rerep: DNA re-replication induction in MCF 10a cells; MCF 10A DNA re-replication, Hoechst nuclear intensity, 48 h; Potency, µM (doses to about 46.1 µM), without a hit: top-dose activity, positive = re-replication, hits mostly activators; 350,000 compounds, 2.9% hits; also: % of control where 0% means no effect; nearly all actives have a fitted effect of over 50% in size
HT1080-NT tox: kills 2HG-producing HT-1080-NT fibrosarcoma cells. HT-1080-NT fibrosarcoma viability, CellTiter-Glo ATP luminescence, 48 h. Potency, µM (titrated, usually from 46.1 µM), inactives show top-dose activity, negative = less viability, hits mostly cytotoxic. 360,000 compounds, 1.6% hits;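 also: NT is the 2HG producing partner of a matched IDH1 knockdown line; 0% = DMSO-treated cells and -100% = media-only wells without cells; nearly all actives have a fitted effect of over 55% in size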
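HT-1080-NT; 750 cells/well; 5% FBS RPMI; 48 h compound, 37 degrees C; CellTiter-Glo luminescence; curve fitting and curve-class assignment.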
HT1080 IDH1KD tx: toxicity to HT-1080 IDH1 knockdown cells (counter line); 360,000 compounds, 2% hits; Potency, µM (highest dose often 46.1 µM), for the others: at the top dose activity, negative = toxicity, actives largely listed as cytotoxic; HT-1080 IDH1 knockdown viability, ATP luminescence, 48 h;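 also: 0% = DMSO wells and -100% = cell-free medium wells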
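Using the IDH1-knockdown HT-1080 line run in the same batch and compound series as the NT line, viability after 48 h at 37 °C was determined by CellTiter-Glo luminescence and expressed as % activity.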
* hit, by the source's call; i = inactive; ? = inconclusive; · = not tested or not shown; ! = not confirmed by another sample. Calls follow the shape of the dose curve; as a rule, active = well fitted curve in the direction sought with a large enough effect; inconclusive = small, poorly fitted or top-dose-only effect, or another doubt; inactive = no such curve, though single readings can be large; an effect the other way counts as inactive or inconclusive. Potency is read from the fitted curve at half-maximal effect.

SMILES	KB-3-1 tox	KB-V1 MDR tox	SW480 rerep	MCF10A rerep	HT1080-NT tox	HT1080 IDH1KD tx
Cc1ccc(O)c(C(=O)CC(=O)c2ccccc2Cl)c1	?	7.3µM*	5%	?	?	12µM*
O=c1[nH]c(=O)n([C@H]2C[C@@H](O)[C@@H](CO)O2)cc1F	?	i	·	·	·	·
Cc1c(C(=O)Nc2ccc(C(=O)Nc3ccccc3)cc2)cccc1[N+](=O)[O-]	i	?	-7%	17%	0%	-5%
O=C(NCc1ccccc1)c1ccc2c(=O)[nH]c3c(C(=O)NCC4CCCO4)sc(=S)n3c2c1 (stereo unspecified)	?	i	-14%	-10%	-4%	0%
Cc1cc(C)cc(Cn2c3ccc(NC(=O)NCc4ccccc4)cc3c(=O)n2C)c1	i	i	·	·	-2%	7%
CC1=C(C(=O)OCc2ccc3nsnc3c2)N2C(=O)[C@@H](NC(=O)OCc3ccc4nsnc4c3)[C@H]2SC1	i	i	·	·	·	·
O=C(O)CCC(C(=O)O)N1C(=O)C2C3CCC(C3)C2C1=O (stereo unspecified)	i	i	·	·	1%	-4%
O=C(COc1ccc(Cl)cc1)NCCNC(=O)c1ccccn1	?	i	-7%	-7%	9%	4%
COc1ccccc1-c1nnc(C2CCN(S(=O)(=O)c3ccc(F)c(C)c3)CC2)o1	i	i	·	·	·	·
O=C(C[n+]1ccccc1Cl)c1ccc(Br)cc1	i	i	·	·	·	·
COc1ccc(SC[C@H](C)CN2CC[C@H](C(C)(C)C)CCC2=O)cc1	?	15µM*!	1%	?	-22%	-19%
O=C1NN=C2CCCCCC12 (stereo unspecified)	i	i	·	·	-2%	-6%
CO[C@]1(NC(=O)CSCC#N)C(=O)N2C(C(=O)O)=C(CSc3nnnn3C)CS[C@H]21	·	·	1%	8%	·	·
Oc1cccc(C2c3[nH]c4ccccc4c3CCN2Cc2ccc3c(c2)CCO3)c1 (stereo unspecified)	21µM*	18µM*	?	16µM*	21µM*	23µM*
O=C(COc1cccc(Cl)c1)Nc1cc(S(=O)(=O)N2CCOCC2)ccc1N1CCOCC1	i	i	3%	4%	-1%	-1%
O=C(Cn1c2ccccc2c(=O)c2ccccc21)Nc1ccccc1F	i	?	·	?	-2%	-24%
CCSc1ccc(-c2nn(-c3ccccc3)cc2/C=C(/C#N)C(=O)NCCCOC)cc1	i	i	?	15µM*	-1%	0%
Cc1ccc(CNC(=O)C2CC(c3cccc([N+](=O)[O-])c3)=NO2)cc1 (stereo unspecified)	i	i	?	2.1µM*	-10%	-5%
CC(C)Cn1cc(C(=O)NCCCN2CCCC2=O)c2c3ccccc3n(C)c2c1=O	i	5.8µM*	-1%	18%	6%	-19%
COc1ccc(OC)c(Nc2c3c(nc4ccccc24)CCC3)c1	1µM*	3.7µM*	4.1µM*	3.3µM*	0.65µM*	0.58µM*
Cc1ccccc1Cn1ccc(NC(=O)c2nn(C)cc2[N+](=O)[O-])n1	i	?	10µM*	6.5µM*	?	-25%
CN1C/C(=C\c2ccc(N3CCOCC3)cc2)C(=O)/C(=C/c2ccc(N3CCOCC3)cc2)C1	?	21µM*	?	18µM*	?	?
O=C(Nc1ccc(O)cc1)c1cc2n(n1)C(C(F)(F)F)CC(c1ccco1)N2 (stereo unspecified)	10µM*	?	?	?	?	?
CCCCn1c(N)c(N(Cc2ccccc2OC)C(=O)C(C)Oc2ccc(Cl)cc2)c(=O)[nH]c1=O (stereo unspecified)	?	i	21µM*	-18%	-4%	-3%
O=C(c1ccco1)N1CCN(Cc2cccc3ccccc23)CC1	i	i	1%	22%	-25%	-25%
SMILES	KB-3-1 tox	KB-V1 MDR tox	SW480 rerep	MCF10A rerep	HT1080-NT tox	HT1080 IDH1KD tx
Cc1ccc(S(=O)(=O)N(C)c2ccc3c(c2)C(=O)c2ccccc2-3)cc1	?	21µM*	·	·	0%	1%
S=C(NCCSCc1ccccc1Cl)Nc1ccccc1	i	?	-1%	13µM*	-16%	?
O=C(NC(Cc1ccccc1)C(=O)O)c1ccco1 (stereo unspecified)	i	i	?	1%	0%	-8%
CCOC(=O)C1CCN(c2c(-c3ccccc3)c3cc(Cl)ccc3[nH]c2=O)CC1	i	i	?	10%	-1%	-1%
COc1cc(C(=O)Nc2ccccc2N2CCOCC2)ccc1OCc1c(C)noc1C	i	4.6µM*	-3%	1%	9%	9%
CN(C)c1nc(N)nc(CSc2nnnn2-c2ccc(Cl)cc2)n1	i	i	·	·	?	23µM*
Cc1nn(CCCC(=O)Nc2ccccc2C(F)(F)F)c(=O)c2c1sc1ccccc12	i	i	·	·	·	·
O=[N+]([O-])c1ccc(NC2CCCC2)cc1	i	?	-1%	11%	7%	8%
Cc1ccc(-c2cn3c(n2)sc2cc(C(=O)NCCCN4CCCCCC4)ccc23)cc1	i	i	·	·	·	·
O=C(NNC(=O)c1cccnc1SCc1cccc([N+](=O)[O-])c1)c1ccc(F)cc1	?	16µM*	2%	10%	-18%	-11%
CCOC(=O)c1ccc(S(=O)(=O)N2CCN(C(=O)c3cccc(S(=O)(=O)N4CC(C)OC(C)C4)c3)CC2)cc1 (stereo unspecified)	i	i	4%	5%	1%	-9%
